TDP1 inh: inhibitors of human tyrosyl-DNA phosphodiesterase TDP1 | Potency, µM (series often up to 130 µM), inactives show at the top dose activity change, negative = inhibition, most hits filed as inhibitors | actives 0.28% (n = 350,000) | Q9NUW8 | recombinant TDP1, AlphaScreen DNA substrate cleavage; also: potency is read from the fitted curve at half-maximal effect; nearly all actives have a fitted effect of over 40% in size
Target sequence (Q9NUW8 whole entry, looked up): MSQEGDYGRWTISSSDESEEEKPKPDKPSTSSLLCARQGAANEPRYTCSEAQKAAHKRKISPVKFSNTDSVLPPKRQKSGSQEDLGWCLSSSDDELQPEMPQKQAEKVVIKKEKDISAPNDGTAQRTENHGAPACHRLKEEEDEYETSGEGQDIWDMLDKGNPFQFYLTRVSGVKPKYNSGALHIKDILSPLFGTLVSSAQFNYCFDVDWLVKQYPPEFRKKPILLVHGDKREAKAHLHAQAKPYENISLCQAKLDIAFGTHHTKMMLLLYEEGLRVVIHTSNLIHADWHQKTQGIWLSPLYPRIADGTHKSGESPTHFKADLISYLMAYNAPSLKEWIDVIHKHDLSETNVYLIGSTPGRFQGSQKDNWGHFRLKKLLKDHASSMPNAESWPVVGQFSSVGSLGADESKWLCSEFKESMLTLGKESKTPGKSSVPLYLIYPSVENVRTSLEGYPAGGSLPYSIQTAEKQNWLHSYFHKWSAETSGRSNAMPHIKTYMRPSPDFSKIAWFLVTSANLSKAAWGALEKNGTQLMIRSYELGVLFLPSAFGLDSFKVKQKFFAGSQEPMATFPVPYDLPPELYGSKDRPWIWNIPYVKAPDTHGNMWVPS
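Recombinant E. coli-expressed Tdp1 (1 nM) preincubated with compound 15 min at RT, then 5'-biotin/3'-phosphotyrosine-FITC DNA substrate (15 nM) added for 5 min. AlphaScreen beads (10 ug/ml) added, 10 min RT; tyrosine-FITC cleavage read as signal loss.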
TDP1 cell noCPT: qHTS for Inhibitors of human tyrosyl-DNA phosphodiesterase 1 (TDP1): qHTS in cells in absence of CPT; DT40 Tdp1-/- hTDP1 cells, no CPT, ATP luminescence, 48 h; AID 686978, 2013; Potency, µM (titrated, usually from 46.2 µM), inactives show at the highest dose activity change, negative = growth inhibition, actives largely listed as inhibitors; actives 15% (n = 420,000); also: potency is read from the fitted curve at half-maximal effect; nearly all actives have a fitted effect of over 55% in size
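No-CPT arm: Tdp1-/-;hTDP1 DT40 cells (400/well) plus compounds, incubated ≥48 hr at 37 °C. Readout CellTiter-Glo luminescence.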
TDP1 cell CPT: DT40-hTDP1 cell growth loss with CPT; chicken DT40 Tdp1-/-;hTDP1 cells + 20 nM CPT, ATP luminescence, 48 h; Potency, µM (series often up to 46.2 µM), inactives show at the top dose activity change, negative = growth inhibition, hits mostly inhibitors; AID 686979; actives 12% (n = 420,000); also: potency is read from the fitted curve at half-maximal effect; nearly all actives have a fitted effect of over 55% in size
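Chicken DT40 Tdp1-/- cells complemented with human TDP1, 400 cells/well, exposed to compounds plus 20 nM camptothecin for at least 48 h at 37 C; viability read as ATP content by CellTiter-Glo luminescence.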
ELG1 repair inh: inhibitors of ELG1-dependent DNA repair in HEK293T cells; HEK293T ELG1-luciferase reporter, luminescence, 16 h; DNA damage induced by 5-fluorouridine; AID 504467; Potency, µM (doses to about 46.1 µM), for the others: top-dose activity change, negative = inhibition, usual class: inhibitors; actives 2.3% (n = 330,000); also: potency is read from the fitted curve at half-maximal effect; nearly all actives have a fitted effect of over 55% in size
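Cells (2,000 per well) received 5-fluorouridine plus test compound or DMSO and were incubated 16 hr at 37 °C, 5% CO2. Luciferase activity was read by luminescence 30 min after ONE-Glo addition; signal suppression marked inhibition of damage-induced ELG1 function.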
Giardia killer: Giardia lamblia killing | Giardia lamblia trophozoite viability | activity change, % at 7.66 µM, hits read low | actives 0.15% (n = 340,000) | AID 540267; in the data active = activity change below about -80%; inconclusive = between about -30% and that limit;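 also: parasites exposed to compound for two days anaerobically before the ATP read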
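Luminescence from cellular ATP indicates surviving trophozoites (100 cells/well) following 48 hrs anaerobic compound treatment at 37 deg C; signal develops 15-30 min at room temperature.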
IL-1B inflam inh: inflammasome signaling inhibition, IL-1 beta readout; THP-1 LPS/ATP IL-1B secretion, AlphaLISA, 16 h; active compounds read low; actives 4.7% (n = 360,000); activity change, % at 57.5 µM; in the data active = activity change below about -50%; inconclusive = mostly about -30% to -49%
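THP-1 cells pretreated 1 hr with compounds (up to 57.5 uM final), then stimulated with LPS (250 ng/mL final) plus ATP (1.25 mM final); secreted IL-1B measured by AlphaLISA after 16 hr, decreased signal indicating inhibition.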
The depositor's hits bear a star; ? = inconclusive; · = no result given; [ ] = remark or other dose. The list is not random: actives were taken first. Their share in the collection is about 19%. Unless noted, calls follow the shape of the dose curve; as a rule, active = well fitted curve in the direction sought with a large enough effect; inconclusive = small, poorly fitted or top-dose-only effect, or another doubt; inactive = no such curve, though single readings can be large; an effect the other way counts as inactive or inconclusive. % is scaled to controls: 0 for no effect and ±100 for the full control effect.

SMILES	TDP1 inh	TDP1 cell noCPT	TDP1 cell CPT	ELG1 repair inh	Giardia killer	IL-1B inflam inh
CC(=O)Nc1ccc(NC(=O)c2ccc(-c3ccccc3Cl)o2)cc1	·	-28%	?	8%	4	-18
CC1CCN(C(=O)c2ccc(N3CCOCC3)c([N+](=O)[O-])c2)CC1	2%	?	-30%	13%	15	-4
C#CCONC(=O)c1cc(OCC(F)(F)F)ccc1OCC(F)(F)F	5%	0%	1%	-3%	0	-7
CCCCCCN1C[C@@H](n2cc(COC(=O)c3ccccc3)nn2)[C@H](O)C[C@@H]1c1ccc(C)cc1	·	12µM*	18µM*	·	·	-8
COc1ccc(N2CCN(C(=O)c3ccc(C)c(NC(=O)c4nsc5ccccc45)c3)CC2)cc1	3%	?	26µM*	·	·	·
Fc1c(CSC(=S)N2CCOCC2)cccc1CSC(=S)N1CCOCC1	-1%	?	?	23µM*	-19	-3
COc1cccc(CNC(=O)c2ccc(-c3nc(CS(=O)c4ccccc4)c(C)o3)cc2)c1 (stereo not drawn)	3%	16µM*	?	·	·	·
CCOC(=O)c1cc(-c2csc(COc3ccccc3Cl)n2)on1	5%	16µM*	21µM*	-28%	5	-24
O=C(CN1CCOCC1)NNc1nc(-c2ccccc2)c2cc(Br)ccc2n1	11%	?	?	-15%	-6	?
O=C(NC(=S)NNC(=O)c1ccccc1O)c1cccs1	·	26µM*	23µM*	-17%	-2	20
Cc1nc(Nc2ncc(C(=O)Nc3c(C)cccc3Cl)s2)cc(N2CCN(CCO)CC2)n1	·	2.4µM*	2.1µM*	·	·	·
Cn1nc([N+](=O)[O-])nc1Oc1ccccc1F	3%	-6%	-2%	6%	-20	-2
CC(=O)N1c2ccccc2C2(C)C(C1(C)C)C2(Cl)Cl (stereo not drawn)	-3%	?	-12%	-18%	2	8
COC(=O)[C@]12CCCCC=C1N(CCc1ccc(OC)c(OC)c1)C(=O)[C@H](CC(=O)NCc1ccc(C)o1)C2	·	?	16µM*	·	·	-11
CCOc1ccccc1/C=C/c1onc(C)c1S(=O)(=O)N1CCC(C(=O)N(CC)CC)CC1	0%	16µM*	15µM*	5.8µM*	-1	-11
COc1ccc(N2CCN(C(=O)c3ccc(Cl)c(S(=O)(=O)N4CCOCC4)c3)CC2)cc1	·	?	-26%	·	8	-3
COc1cc(-c2c(OC)cccc2OC)cc2c1OCCN(C(=O)CCn1nc(C)cc1C)C2	·	-17%	-5%[9.04 µM]	·	·	·
CCOc1ccccc1NC(=O)c1sc2nc(C)cc(C)c2c1N	-1%	?	?	·	·	·
COc1ccccc1CCNCc1cc2cccc(C)c2nc1-c1cccs1	·	-10%	4%	·	·	·
C=CCN1C(=O)C(CC(=O)Nc2ccc(OC)cc2)SC1=Nc1ccc(S(N)(=O)=O)cc1 (stereo not drawn)	5%	3%	24%	?	-4	6
COc1ccc(CNC(=O)c2ccc3ccccc3n2)cc1OC	-16%[0.0935 µM]	?	?	16µM*	-4	-1
Nc1nonc1-n1nnc(C(=O)N/N=C/c2cccnc2)c1CSC1=NCCS1	7%	?	-4%	-15%	-30	·
CN1CCN(c2ccc(Cl)cc2NC(=O)/C=C/c2ccc(F)cc2)CC1	8%	16µM*	?	-6%	-3	-73*
Cc1cccc(CN2C(=O)CCSc3ccc(Cl)cc32)c1	2%	10µM*	?	-3%	-20	31
C=CCNCCCOc1ccc(Cl)cc1C(C)(C)C	-11%	?	?	9%	-3	-85*
SMILES	TDP1 inh	TDP1 cell noCPT	TDP1 cell CPT	ELG1 repair inh	Giardia killer	IL-1B inflam inh
CCCCC[C@H](O)/C=C/[C@H]1OC(O)C[C@H](O)[C@@H]1C/C=C\CC(=O)O (stereo partly drawn)	2%	·	·	·	·	·
CCN(CC)S(=O)(=O)c1cc(C(=O)NC2CCCCC2)ccc1C	2%	?	?	?	-5	3
COc1ccc(NC(=O)C(c2ccccc2F)n2c(=O)c(-c3ccco3)nc3ccccc32)cc1 (stereo not drawn)	·	?	?	·	·	-15
Cc1cc(C)c(S(=O)(=O)NCCc2csc3nc(-c4ccc(Cl)cc4)nn23)c(C)c1	0%	18µM*	?	·	·	·
O=c1cc(O)n(-c2ccccc2)c(=S)[nH]1	-7%	?	21µM*	1%	9	11
CCc1ccc(NC(=O)CSc2nc(C)cc(COC)c2C#N)cc1	5%	·	·	·	·	·
Cc1nnc(NC(=O)CSc2ccc(-c3ccco3)nn2)s1	45µM*	-19%	-30%	12%	-3	11
O=C(/C=N/NC(=O)c1ccc(Cl)cc1Cl)c1ccccc1	10%	?	?	7%	-9	-77*
O=C(CCNC(=O)N1CC(=O)Nc2ccccc21)NCc1cccc(Cl)c1	1%	?	6%	8%	-13	0
O=S(=O)(c1ccccc1)c1nc(-c2cccs2)oc1SCc1ccccc1F	6%	-27%	?	·	·	·
CCc1ccc(NC(=O)C2CCN(S(=O)(=O)c3c(C)noc3/C=C/N(C)C)CC2)cc1	5%	9.2µM*	?	-1%	17	-27
Cc1cccc(C)c1NC(=O)CN(C)C(=O)c1ccccc1Cc1ccccc1	0%	?	?	-10%	7	1
Cc1ccc(N(C(C)C(=O)Nc2cc(Cl)ccc2Oc2ccccc2)S(C)(=O)=O)cc1 (stereo not drawn)	-2%	?	?	-19%	18	-69*
Cc1cc2ccccc2n1CCNC(=O)C(C)C	4%	-9%	-18%	20%	58	-18
Cc1ccccc1-c1cc(C(=O)O)nn1CC1CC(c2cccc([N+](=O)[O-])c2)=NO1 (stereo not drawn)	-3%	-4%	12%	7%	10	-2

Screens (PubChem BioAssay)
